The source of these data is PubChem BioAssay (Tox21).

Several values for one entry are separate records, joined by “and”; a condition that tells them apart may be missing. Equal values may be shown once. Records with an inconclusive call do not appear. Entries that show only a call come without a potency. A structure can be active in one record and inactive in another. Activity calls are given as the source filed them. Calls follow the shape of the dose curve; as a rule, active = well fitted cell-killing curve with a large enough effect in the repeat runs; inconclusive = weak or mixed curves, or effect the other way; inactive = no such curve, though single readings can be large or run the other way.
Potency is read from the fitted curve at half-maximal effect.

The nature of this assay: Caspase-3/7 induction in CHO-K1 cells by small molecules, qHTS cell viability counter screen (AID 1346979). Also: nearly all actives have a fitted effect of over 35% in size. The following applies: CellTiter-Fluor fluorescence, 17 h; series mostly up to 92.4 µM; activity change, negative = cytotoxicity: at the top concentration. The text has this: National Center for Advancing Translational Sciences [NCATS]
NIH Chemical Genomics Center [NCGC]
U.S. Environmental Protection Agency [EPA]
National Institutes of Environmental Health Sciences [NIEHS]
National Toxicology Program [NTP]
U.S. Food and Drug Administration [FDA]
Apoptosis is a process of programmed cell death and plays a central role in the development of multicellular organisms. It is a highly regulated process and induces cell death by activating caspases, which are the members of cysteine aspartic acid-specific protease (caspase) family. Caspases involved in apoptosis are classified by their mechanism of action as initiator caspases (caspase-2, -8, -9 and -10) and executioner caspases (caspase-3, -6, and -7). Inhibition of apoptosis results in number of cancers, autoimmune diseases, inflammatory diseases and viral infection. To identify small molecule compounds that induce apoptosis, a homogeneous, luminescent Caspase-Glo 3/7 assay was used. Wild type CHO-K1 cells were used to screen Tox21 libraries for identifying caspase-3/7 activity inducers. Also cytotoxicity of the compounds was tested in parallel by measuring the cell viability using CellTiter-Fluor assay system in the same wells.
Tox21 Assay Protocol Summary:
CHO-K1 cells were dispensed at 1,500 per well in 5uL of culture medium into white solid bottom 1536-well plates (Corning Life Sciences, Corning, NY) using a Multidrop Combi (Thermo Scientific, Waltham, MA) dispenser. The assay plates were incubated at 37 C and 5% CO2 for 5hr, and then 23nL of compounds dissolved in DMSO and positive control were transferred using a Pintool station (Wako, San Diego, CA). The assay plates were incubated at 37C and 5% CO2 for 17hr. For cytotoxicity read, after 16hr incubation at 37C, 1uL CellTiter-Fluor reagent (Promega Corporation, Madison, WI) was added to each well of the assay plates using Flying Reagent Dispenser (FRD, Aurora Discovery, San Diego, CA). After 1hr incubation at 37C and 5% CO2, the fluorescence signal was quantified using a ViewLux plate reader (PerkinElmer, Shelton, CT).
Take `CNC(=S)S`: the Potency result is “inactive”. On to `CCOC(=O)c1ccccc1N`, for which the Potency result is “inactive”. Take `Cc1ccc(N=CN(C)C=Nc2ccc(C)cc2C)c(C)c1`: the “activity change, negative = cytotoxicity” value was 6.75% [at 42.5 µM] (inactive). The same measure, in the same setting: the same measure for `CCCCCCCCCCCCCl`: 5.9% (inactive). In the case of `CSc1nc(NC(C)C)nc(NC(C)C)n1`, the Potency result was “inactive”. `Oc1ccc(Cl)cc1Cl`: the Potency entry was “inactive”. Same read-out and setting: the same measure for `CN(C)c1ccccc1`: “inactive”; for `CCCCC(C#N)(Cn1cncn1)c1ccc(Cl)cc1` (stereo not given): “inactive”.

Regarding `COP(=S)(OC)Oc1ccc(Sc2ccc(OP(=S)(OC)OC)cc2)cc1`, the “activity change, negative = cytotoxicity” value is 7.86% [at 42.5 µM] (inactive). For the molecule `CCNCC`, the Potency entry was “inactive”. `CC(C)Nc1nc(Cl)nc(NC(C)C)n1`: the Potency entry was “inactive”. The same measure, in the same setting: the same measure for `C[C@]12CCC(=O)C=C1CC[C@@H]1[C@@H]2CC[C@@]2(C)[C@H]1CC[C@]2(C)O`: 50.4 µM (active). For the molecule `Cc1cc(Cl)ccc1N=CN(C)C`, the “activity change, negative = cytotoxicity” value is 6.79% (inactive).

Consider `CC(O)CN(CC(C)O)CC(C)O` (stereo not given), for which the Potency result was “inactive”. On the same count and under the same terms, the same measure for `Clc1cccc(C(Cl)(Cl)Cl)n1`: “inactive”; for `COc1ccc(C=O)cc1OC`: “inactive”; for `Nc1ncn[nH]1`: “inactive”. Same read-out and setting: next, `O=[N+]([O-])c1ccc(Cl)c([N+](=O)[O-])c1`: 6.96 µM (active) and 12.2 µM (active); `O=C1Nc2ccc(Cl)cc2C(c2ccccc2)=NC1O` (stereo not given): “inactive”. Consider `CN(C)c1nc(=O)n(C2CCCCC2)c(=O)n1C`, for which the “activity change, negative = cytotoxicity” value is 0.26% (inactive). In the case of `NN=C(N)N`, the Potency result is “inactive”. Same read-out and setting: next, `[CH3][Sn]([Cl])([Cl])[Cl]`: “inactive”. With `CCCCCCCCCC(CC)c1ccc(S(=O)(=O)O)cc1` (stereo not given), the Potency was 61.8 µM (active) and inactive and 52.9 µM (active). With `COP(=S)(OC)Oc1ccc(S(=O)(=O)N(C)C)cc1`, the Potency entry is “inactive”. Same read-out and setting: the same measure for `O=[N+]([O-])/N=C1\NCCN1Cc1ccc(Cl)nc1`: “inactive”. The same measure, in the same setting: the same measure for `N#CCCCCC#N`: “inactive”; for `Brc1ccc(Br)cc1`: “inactive”. Turning to `NC(=O)CN1CCCC1=O`, the Potency entry was “inactive”. Same read-out and setting: the same measure for `Nc1ccc([N+](=O)[O-])cc1N`: 6.11 µM (active) and 30.6 µM (active). For the molecule `CC1(C)C(C(=O)OC(C#N)c2cccc(Oc3ccccc3)c2)C1(C)C` (stereo not given), the “activity change, negative = cytotoxicity” value is -3.85% (inactive). The same measure, in the same setting: the same measure for `CC(C)(c1ccc(OCC2CO2)cc1)c1ccc(OCC2CO2)cc1` (stereo not given): -0.944% (inactive). As to `CC1(C)Cc2cccc(O)c2O1`, the Potency result is “inactive”. Still for that read-out and setting: next, `CCNc1nc(Cl)nc(NC(C)(C)C#N)n1`: “inactive”; `c1ccc2c(c1)Nc1ccccc1S2`: 68.6 µM (active) and inactive. On the same count and under the same terms, next, `OCCOCCO`: 7.92 µM (active) and inactive; `CCCCOCCOC(C)=O`: “inactive”; `O=C(O)c1nn(Cc2ccc(Cl)cc2Cl)c2ccccc12`: “inactive”. On the same count and under the same terms, the same measure for `N#CC(c1ccccc1)c1ccccc1`: “inactive”; for `Clc1cccc(Cl)c1`: “inactive”; for `ClCc1ccccn1`: “inactive”.
